Laboratory results as given in PubChem BioAssay AID1159580 (chemical genetic matrix, 2015).
Screen size: about 5,500 compounds; about 2,000 (36%) were called active. Not shown: some 18% with an inconclusive outcome. Cut-off read from the data, not from the text of the source: active = normalized growth mostly below about 0.91 (no sharp cut-off); inconclusive = no clear call, values can overlap the other calls; inactive = mostly above about 0.92. This is one part of the list.

Assay: chemical genetic growth profiling, strain panel (AID 1159580);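 note: tested at 20 µM; growth read once vehicle control cultures reached saturation at 30 °C; 1 = growth at the plate median or of vehicle wells; lower values mean less growth of the strain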
Settings: growth OD

Measured: normalized growth

CCCC(C)C1(CC)C(=O)N=C(S)NC1=O (configuration not stated)
active: S. cerevisiae deletion strains, locus YKL085W, strain MDH1 (second series), hits give low values 0.309 | S. cerevisiae deletion strains, locus YKL085W, strain MDH1, hits give low values 0.309 | S. cerevisiae deletion strains, locus YKR001C, strain vps1, hits give low values 0.0973 | S. cerevisiae deletion strains, locus YLR102C, strain apc9, hits give low values 0.0762 | S. cerevisiae deletion strains, locus YLR268W, strain sec22, hits give low values 0.0785 | S. cerevisiae deletion strains, locus YLR371W, strain rom2, hits give low values 0.077 | S. cerevisiae deletion strains, locus YLR418C, strain cdc73, hits give low values 0.0993 | S. cerevisiae deletion strains, locus YML032C, strain rad52, hits give low values 0.789 | S. cerevisiae deletion strains, locus YML124C, strain tub3, hits give low values 0.113 | S. cerevisiae deletion strains, locus YMR078C, strain ctf18, hits give low values 0.124 | S. cerevisiae deletion strains, locus YMR223W, strain ubp8, hits give low values 0.0719 | S. cerevisiae deletion strains, locus YNL250W, strain rad50, hits give low values 0.434 | S. cerevisiae deletion strains, locus YNL271C, strain bni1, hits give low values 0.163 | S. cerevisiae deletion strains, locus YNL298W, strain CLA4, hits give low values 0.372 | S. cerevisiae deletion strains, locus YNL307C, strain MCK1, hits give low values 0.0689 | S. cerevisiae deletion strains, locus YOL147C, strain pex11, hits give low values 0.677 | S. cerevisiae deletion strains, locus YOR136W, strain idh2, hits give low values 0.0798 | S. cerevisiae deletion strains, locus YOR184W, strain ser1, hits give low values 0.0729 | S. cerevisiae deletion strains, locus YOR316C, strain cot1, hits give low values 0.0718 | S. cerevisiae deletion strains, locus YPR119W, strain clb2, hits give low values 0.101 | S. cerevisiae deletion strains, locus YPR163C, strain tif3, hits give low values 0.0717 | S. cerevisiae deletion strains, locus YPR167C, strain met16, hits give low values 0.0756 | S. cerevisiae deletion strains, strain wtn01, hits give low values 0.06
inactive: S. cerevisiae deletion strains, locus YJR075W, strain HOC1, hits give low values 1 | S. cerevisiae deletion strains, locus YKL009W, strain mrt4, hits give low values 0.908 | S. cerevisiae deletion strains, locus YKL068W, hits give low values 0.947 | S. cerevisiae deletion strains, locus YKL160W, strain elf1, hits give low values 0.982 | S. cerevisiae deletion strains, locus YKL190W, strain CNB1, hits give low values 1.02 | S. cerevisiae deletion strains, locus YKR026C, strain gcn3, hits give low values 0.984 | S. cerevisiae deletion strains, locus YKR091W, strain srl3, hits give low values 1.01 | S. cerevisiae deletion strains, locus YLL001W, strain dnm1, hits give low values 0.986 | S. cerevisiae deletion strains, locus YLL026W, hits give low values 1 | S. cerevisiae deletion strains, locus YLL041C, strain sdh2, hits give low values 0.994 | S. cerevisiae deletion strains, locus YLR027C, strain aat2, hits give low values 0.998 | S. cerevisiae deletion strains, locus YLR039C, strain RIC1, hits give low values 1.06 | S. cerevisiae deletion strains, locus YLR058C, strain SHM2, hits give low values 1 | S. cerevisiae deletion strains, locus YLR113W, strain HOG1, hits give low values 0.98 | S. cerevisiae deletion strains, locus YLR221C, strain rsa3, hits give low values 0.987 | S. cerevisiae deletion strains, locus YLR258W, strain gsy2, hits give low values 1 | S. cerevisiae deletion strains, locus YLR262C, strain YPT6 (second series), hits give low values 0.918 | S. cerevisiae deletion strains, locus YLR262C, strain YPT6, hits give low values 1.01 | S. cerevisiae deletion strains, locus YLR320W, strain mms22, hits give low values 0.987 | S. cerevisiae deletion strains, locus YLR330W, strain CHS5, hits give low values 1.01 | S. cerevisiae deletion strains, locus YLR342W, strain FKS1 (second series), hits give low values 1.04 | S. cerevisiae deletion strains, locus YLR342W, strain FKS1, hits give low values 0.998 | S. cerevisiae deletion strains, locus YLR357W, strain rsc2, hits give low values 0.961 | S. cerevisiae deletion strains, locus YLR370C, strain arc18, hits give low values 0.984 | S. cerevisiae deletion strains, locus YLR384C, strain iki3, hits give low values 1 | S. cerevisiae deletion strains, locus YML016C, strain PPZ1, hits give low values 1 | S. cerevisiae deletion strains, locus YML120C, strain ndi1, hits give low values 0.988 | S. cerevisiae deletion strains, locus YMR058W, strain fet3, hits give low values 1 | S. cerevisiae deletion strains, locus YMR125W, strain sto1, hits give low values 0.974 | S. cerevisiae deletion strains, locus YMR129W, hits give low values 0.971 | S. cerevisiae deletion strains, locus YMR205C, strain PFK2, hits give low values 0.97 | S. cerevisiae deletion strains, locus YMR231W, strain pep5, hits give low values 1 | S. cerevisiae deletion strains, locus YMR263W, strain SAP30, hits give low values 1.01 | S. cerevisiae deletion strains, locus YMR307W, strain GAS1, hits give low values 0.992 | S. cerevisiae deletion strains, locus YNL067W, strain RPL9B, hits give low values 1.01 | S. cerevisiae deletion strains, locus YNL071W, strain lat1, hits give low values 1 | S. cerevisiae deletion strains, locus YNL128W, strain TEP1, hits give low values 1 | S. cerevisiae deletion strains, locus YNL153C, strain GIM3, hits give low values 0.999 | S. cerevisiae deletion strains, locus YNL183C, strain NPR1, hits give low values 0.923 | S. cerevisiae deletion strains, locus YNL209W, strain ssb2, hits give low values 0.982 | S. cerevisiae deletion strains, locus YNL233W, strain BNI4, hits give low values 0.999 | S. cerevisiae deletion strains, locus YNL248C, strain rpa49, hits give low values 0.988 | S. cerevisiae deletion strains, locus YNL322C, strain KRE1 (second series), hits give low values 0.979 | S. cerevisiae deletion strains, locus YNL322C, strain KRE1, hits give low values 1.01 | S. cerevisiae deletion strains, locus YNR049C, strain mso1, hits give low values 0.992 | S. cerevisiae deletion strains, locus YNR052C, strain pop2, hits give low values 1.01 | S. cerevisiae deletion strains, locus YOL006C, strain TOP1, hits give low values 1.03 | S. cerevisiae deletion strains, locus YOL012C, strain htz1 0.212 | S. cerevisiae deletion strains, locus YOR001W, strain rrp6, hits give low values 0.98 | S. cerevisiae deletion strains, locus YOR061W, strain CKA2, hits give low values 1.01 | S. cerevisiae deletion strains, locus YOR069W, strain VPS5, hits give low values 1.01 | S. cerevisiae deletion strains, locus YOR070C, strain gyp1, hits give low values 1 | S. cerevisiae deletion strains, locus YOR080W, strain dia2, hits give low values 0.989 | S. cerevisiae deletion strains, locus YOR083W, strain WHI5, hits give low values 0.988 | S. cerevisiae deletion strains, locus YOR106W, strain vam3, hits give low values 0.979 | S. cerevisiae deletion strains, locus YOR144C, strain elg1, hits give low values 1 | S. cerevisiae deletion strains, locus YOR231W, strain MKK1, hits give low values 0.994 | S. cerevisiae deletion strains, locus YOR265W, strain rbl2, hits give low values 0.986 | S. cerevisiae deletion strains, locus YOR270C, strain vph1, hits give low values 0.969 | S. cerevisiae deletion strains, locus YOR290C, strain snf2, hits give low values 0.997 | S. cerevisiae deletion strains, locus YPL051W, strain arl3, hits give low values 1 | S. cerevisiae deletion strains, locus YPL055C, strain LGE1, hits give low values 1.01 | S. cerevisiae deletion strains, locus YPL078C, strain atp4, hits give low values 0.981 | S. cerevisiae deletion strains, locus YPL106C, strain sse1, hits give low values 0.977 | S. cerevisiae deletion strains, locus YPL240C, strain hsp82, hits give low values 0.991 | S. cerevisiae deletion strains, locus YPL241C, strain CIN2, hits give low values 1.02 | S. cerevisiae deletion strains, locus YPL256C, strain CLN2, hits give low values 0.977 | S. cerevisiae deletion strains, locus YPR141C, strain kar3, hits give low values 0.983 | S. cerevisiae strains, strain wild type, hits give low values 1.01
